PubChem BioAssay (Tox21)
Records with an inconclusive call do not appear. A call without a number means that no potency is given here. Active and inactive are the calls of the source. The call rests on the fitted dose curve; in most records, active means well fitted inhibition curve with a large enough effect in the signal ratio in the repeat runs (not every such curve was filed as active); inconclusive means weak or mixed curves, or effect the other way; inactive means no such curve, though single readings can be large or run the other way; the % refers to the signal ratio.

Each compound was assayed against Peroxisome proliferator-activated receptor delta (Homo sapiens) (UniProt Q03181) (assay: qHTS assay to identify small molecule antagonists of the peroxisome proliferator-activated receptor delta (PPARd) signaling pathway (AID 743215;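 further: cells stimulated with agonist L165041 at 300 nM final during compound exposure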)). Conditions: HEK293H PPARd-UAS-bla, beta-lactamase FRET ratio, antagonist, 17 h; series mostly up to 62 µM.
Summary of the method: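 Agonist L165041 (300 nM final) added with compound to PPARd-bla HEK293H UAS-bla reporter cells; 17 h incubation at 37 C. Read-out: LiveBLAzer FRET substrate, 2 h at room temperature, fluorescence intensity.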
Potency means the concentration at half of the fitted maximal effect.

Sequence of Peroxisome proliferator-activated receptor delta (Homo sapiens) (Q03181 whole entry, looked up): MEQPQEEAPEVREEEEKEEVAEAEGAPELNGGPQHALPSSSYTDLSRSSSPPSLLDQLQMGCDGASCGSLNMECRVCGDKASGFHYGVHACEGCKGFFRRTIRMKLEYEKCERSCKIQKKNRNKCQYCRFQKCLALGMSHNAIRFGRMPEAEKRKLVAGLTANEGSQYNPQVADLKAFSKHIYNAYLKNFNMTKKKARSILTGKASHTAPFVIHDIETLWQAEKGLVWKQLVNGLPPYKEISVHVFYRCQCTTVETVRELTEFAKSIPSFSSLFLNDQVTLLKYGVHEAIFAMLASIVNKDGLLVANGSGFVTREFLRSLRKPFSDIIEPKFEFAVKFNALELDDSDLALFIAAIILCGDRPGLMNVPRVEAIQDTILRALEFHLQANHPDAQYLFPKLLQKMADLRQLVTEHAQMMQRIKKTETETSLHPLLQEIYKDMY

**Q.** Which Potency does the source give for `N=C(N)c1ccc(OCCCOc2ccc(C(=N)N)cc2)cc1` here?
**A.** inactive

**Q.** `CCCCCCCCCCCCCC=O` was tested. Which ratio activity, negative = inhibition did it give?
**A.** -0.712% [at 6.26 µM] (inactive)

**Q.** For `NC(=O)COCCN1CCN(C(c2ccccc2)c2ccc(Cl)cc2)CC1` (stereo not given), which Potency is on record?
**A.** inactive

**Q.** Which Potency does the source give for `CC(=O)Nc1c(I)cc(I)c(C(=O)O)c1I` here?
**A.** inactive

**Q.** How did the Potency turn out when `O=C1CCCCCCCCCCCN1` was run?
**A.** inactive

**Q.** With `CO/N=C(/C(=O)N[C@@H]1C(=O)N2C(C(=O)OCOC(=O)C(C)(C)C)=C(C)CS[C@H]12)c1csc(N)n1` as the compound, how does the Potency read?
**A.** inactive

**Q.** Which Potency does the source give for `COC(=O)C1=C(C)NC(C)=C(C(=O)OC)C1c1ccccc1[N+](=O)[O-]` here?
**A.** inactive

**Q.** `CC(=O)OC/C=C(\C)CC/C=C(\C)CCC=C(C)C` was tested. Which Potency did it give?
**A.** inactive

**Q.** Which Potency does the source give for `CC(=O)CC(C)C` here?
**A.** inactive

**Q.** With `c1cnc(N2CCN(Cc3ccc4c(c3)OCO4)CC2)nc1` as the compound, how does the Potency read?
**A.** inactive

**Q.** Which Potency does the source give for `CCOC(=O)[C@H](CCc1ccccc1)N[C@@H](C)C(=O)N1[C@H](C(=O)O)C[C@@H]2CCC[C@@H]21` here?
**A.** inactive

**Q.** With `CC(C)CNCC(C)C` as the compound, how does the Potency read?
**A.** inactive

**Q.** Which Potency does the source give for `O=C(CCCN1CCC(O)(c2cccc(C(F)(F)F)c2)CC1)c1ccc(F)cc1` here?
**A.** inactive

**Q.** How did the Potency turn out when `CCOC(=O)Nc1ccc(NCc2ccc(F)cc2)nc1N` was run?
**A.** inactive

**Q.** For `COC(=O)c1ccc(C)cc1C1=NC(C)(C(C)C)C(=O)N1` (stereo not given), which Potency is on record?
**A.** inactive

**Q.** How did the Potency turn out when `C=CCS(=O)(=O)O` was run?
**A.** inactive

**Q.** For `CCO/C([O-])=N/c1c[n+](N2CCOCC2)no1`, which Potency is on record?
**A.** inactive

**Q.** How did the Potency turn out when `CC1(C)CO[C@@H](CC(=O)O)CN1` was run?
**A.** inactive

**Q.** How did the Potency turn out when `CC(C)(c1ccc(O)cc1)c1ccc(O)cc1` was run?
**A.** 24.3 µM (active)

**Q.** `CN1CC(=O)NC1=N` was tested. Which Potency did it give?
**A.** inactive
